# Measured values taken from PubChem BioAssay AID504467 (National Center for Advancing Translational Sciences (NCATS), 2011).
# Out of some 330,000 compounds screened, about 7,700 (2.3%) were called active. Another 26% or so got no clear call; they are omitted. The full list was thinned out, with actives kept by preference. Unmarked numbers belong to inactive results. Calls follow the shape of the dose curve; as a rule, active = well fitted inhibition curve with a large enough effect; inconclusive = small, poorly fitted or top-dose-only effect, or effect the other way; inactive = flat fitted curve, though single readings scatter.
# Assay: qHTS screen for small molecules that inhibit ELG1-dependent DNA repair in human embryonic kidney (HEK293T) cells expressing luciferase-tagged ELG1; also: nearly all actives have a fitted effect of over 55% in size
# Conditions: HEK293T ELG1-luciferase reporter, luminescence, 16 h, DNA damage induced by 5-fluorouridine; series mostly up to 46.1 µM; activity change, negative = inhibition: at the top concentration
# How it was run: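 Reporter activity after DNA damage by 5-fluorouridine is monitored. Compound-treated cells incubate 16 hr at 37 °C, then ONE-Glo is added for 30 min before luminescence reading.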
# % is scaled to controls: 0 for no effect and ±100 for the full control effect; potency is read from the fitted curve at half-maximal effect.
Structure (SMILES),"activity change, negative = inhibition",Potency
CCc1c(C)nc2c(-c3ccccc3)c(C)nn2c1Nc1ccc(NC(C)=O)cc1,,16.4 µM (active)
CCc1ccc(NC(=O)CN2C(=O)COc3ccc(S(=O)(=O)N4CCCC4)cc32)cc1,1.71%,
Cc1ccc(NC(=O)N2CCC(c3nc4c(nnn4Cc4c(F)cccc4Cl)c(=O)[nH]3)CC2)cc1,,18.4 µM (active)
COc1ccc(CCN(C)C(=O)C23CC4CC(CC(Cl)(C4)C2)C3)cc1OC,-13.6%,
O=Cc1cn(Cc2ccccc2)nc1-c1cccnc1,9.65%,
CC(C)(c1ccccc1)c1ccc(OCCN2CCCC2)cc1,3.08%,
CN(CC(=O)Nc1cccc(F)c1)C(=O)C1=COCCO1,1.14%,
O=C(N/N=C/c1cc(Cl)cc([N+](=O)[O-])c1O)C(O)(c1ccccc1)c1ccccc1,,16.4 µM (active)
O=C(c1ccc(Cl)c(S(=O)(=O)N2CCCCC2)c1)N1CCCCCC1,2.35%,
COc1ccc(C(C(=O)NC(C)(C)C)N(Cc2ccc(F)cc2)C(=O)CCC(=O)Nc2cc(C)on2)cc1 (stereo not drawn),13.4%,
CC(Oc1ccccc1)C(=O)Nc1oc(-c2ccco2)c(-c2ccco2)c1C#N (stereo not drawn),-0.938%,
Cc1ccc2c(c1)C(c1ccccc1)N(C(=O)c1ccc(F)cc1)CC(=O)N2 (stereo not drawn),-4.96%,
Cn1nc(-c2ccc(Cl)cc2)c2cc(C(=O)NCc3ccco3)sc21,,25.9 µM (active)
CCOC(=O)C1CCN(C(=O)Cn2nc(C)c3c(C)n(-c4ccccc4)nc3c2=O)CC1,3.06%,
CCCCNC(=O)c1cn(CC)c2cc(N3CCN(C(=O)c4ccco4)CC3)c(F)cc2c1=O,,14.6 µM (active)
COCCn1c(SCC(=O)Nc2ccc3c(c2)CCC3)nc2ccccc2c1=O,-28.4%,
COc1ccccc1NC(=O)C1=C(C)NC2=C(C(=O)CCC2)C1c1ccc(C)o1 (stereo not drawn),-9.66%,
Nn1c(SCC(=O)NC2CCCc3ccccc32)nnc1C1CC1 (stereo not drawn),10.4%,
COC(=O)CSC1=C(C#N)C(c2ccccc2OC)C(C(=O)OC)C(=O)N1 (stereo not drawn),2.99%,
CCN(CC)S(=O)(=O)c1ccc(N(C)Cc2cccc(OC)c2OC)nc1,,13 µM (active)
COc1cc(OC)nc(S(C)(=O)=O)n1,-6.22%,

Structure (SMILES),"activity change, negative = inhibition",Potency
CCS(=O)(=O)Nc1ccc(C2=NN(S(=O)(=O)c3ccc(F)cc3)C(c3ccco3)C2)cc1 (stereo not drawn),,20.6 µM (active)
CC(=O)c1ccc(S(=O)(=O)N(C)CCCC(=O)N(C)Cc2ccccc2F)cc1,-16.6%,
CCc1nc(Nc2ccc(NC(C)=O)cc2)c2oc3ccccc3c2n1,-14.5%,
O=C(NC(=S)Nc1ccccc1N1CCCCC1)c1ccc(F)cc1,3.01%,
CCCNS(=O)(=O)c1ccc(CCC(=O)N2CCCC2)cc1,-1.71%,
Cn1c(SCC(=O)N2CCCCC2)nc2c(c1=O)SCC2,0.685%,
Cc1cc(C)c(OCC(=O)N(Cc2cccs2)C2CCS(=O)(=O)C2)c(C)c1 (stereo not drawn),-4.24%,
O=C(NCc1ccccc1)c1ccc(S(=O)(=O)Nc2cccc(C(F)(F)F)c2)cc1,,13 µM (active)
CCOc1ccc(C(=O)NCC(=O)N2CCN(c3ccc(C(F)(F)F)cn3)CC2)cc1,14.2%,
CCCn1c(C2CCCN2c2nc(-c3ccc(OC)cc3)cs2)nc2ccccc21 (stereo not drawn),-17.3%,
CCn1cc(C(=O)NCC2CCCO2)c(=O)c2cc(S(=O)(=O)N3CCCCC3)ccc21 (stereo not drawn),-15.3%,
CCOC(=O)[C@H]1[C@H]2COc3ccc(Cl)cc3[C@@H]2N2C(=O)c3cc(C)ccc3NC(=O)[C@@]12C,-23.2%,
COc1ccccc1C(=O)Nc1ccc(C)c(S(=O)(=O)N2CCCCC2)c1,,4.11 µM (active)
CCOC(=O)[C@@H]1[C@H]2COc3ccc(Br)cc3[C@H]2N2C(=O)N(c3ccc(C)cc3)C(=O)[C@@]12C,-1.2%,
COc1ccccc1C(=O)Nc1ccc(NC(=O)c2ccco2)c(C)c1,5.61%,
O=C1c2cccnc2C(Nc2ccc(S(=O)(=O)N3CCCCCC3)cc2)N1Cc1ccccc1 (stereo not drawn),,8.2 µM (active)
Cc1cc(C)cc(NC(=O)C(c2ccccc2)N2CCN(CC(=O)N3CCCC3)CC2)c1 (stereo not drawn),0.225%,
CCOC(=O)C1CCN(Cc2ccc(-c3ccccc3)cc2)CC1,1.34%,
COc1ccc2[nH]c(=O)c(CN(Cc3nnnn3CCc3ccccc3)CC3CCCO3)cc2c1 (stereo not drawn),-2.53%,
O=C(Nc1ccccc1Cl)Nn1cnnc1,0.688%,
CCn1nc(C)c(CNC(=O)C2CCC(=O)N(Cc3cccc(F)c3)C2)c1C (stereo not drawn),-6.48%,

Structure (SMILES),"activity change, negative = inhibition",Potency
Cc1noc(C)c1CSCC(=O)N(CCC(C)C)c1c(N)n(Cc2ccccc2)c(=O)[nH]c1=O,3.47%,
COC(=O)c1cc2nc(-c3ccccc3)cc(C(F)(F)F)n2n1,1.13%,
COc1cccc(-c2nc(CS(=O)(=O)CC(=O)NCCc3ccc(OC)c(OC)c3)c(C)o2)c1,-23.3%,
CC(=O)c1cccc(OCC(=O)OCC(=O)Nc2cc(S(=O)(=O)N3CCCCC3)ccc2C)c1,1.04%,
CC(Cc1ccccc1)C(=O)N(C)Cc1ccccc1 (stereo not drawn),-7.66%,
Cn1nnnc1SCC(=O)Nc1cccc(S(=O)(=O)N2CCCCC2)c1,-0.942%,
CCCCC(=O)Nc1nc(C)c(-c2csc(Nc3ccc(Cl)cc3)n2)s1,,20.6 µM (active)
CC(C)(C)NC(=O)C(c1ccc(Cl)cc1)N(CCO)C(=O)c1snc(C(N)=O)c1N (stereo not drawn),-6.16%,
CCN(CC)CCCNC(=O)c1c(O)c2cc(F)cc3c2n(c1=O)C(C)CC3 (stereo not drawn),14.1%,
COc1cccc(NC(=O)CSc2nnc(C3CCCCC3)n2N)c1,19.8%,
CCn1ccnc1CN1CCCC(C(=O)c2ccc3c4c(cccc24)CC3)C1 (stereo not drawn),8.93%,
COc1ccc(OCCC(=O)c2ccc(OC)cc2)cc1,4.01%,
CNC[C@H](CC1CCCCC1)NC[C@H](NCCC1CCCC1)[C@H](C)O,16.8%,
COc1ccc2nc(Nc3nc4ccc(NC(C)=O)cc4s3)sc2c1,14.9%,
CCCn1nc(C(=O)NNC(=O)CCOc2ccccc2OCC)c2ccccc2c1=O,-22.5%,
COc1ccc(C)cc1S(=O)(=O)N1CCN(S(=O)(=O)c2cc(C(=O)O)ccc2C)CC1,10%,
COc1ccccc1NC(=O)Nc1nc(CC(=O)Nc2ccccc2F)cs1,-29.7%,
CS(=O)(=O)c1ccc(Cl)c(NC(=O)COC(=O)c2cccc(S(=O)(=O)N3CCCC3)c2)c1,-2.83%,
CCn1c(SCC(=O)NNC(=O)c2ccc(OC)cc2)nnc1C(C)C,0%,
CCNS(=O)(=O)c1ccc(CCC(=O)N2CCN(c3ccc(OC)cc3)CC2)cc1,-9.27%,
Cc1ccc(C(CC(=O)O)NC(=O)c2ccc(S(=O)(=O)N3CCCC3)cc2)cc1 (stereo not drawn),1.12%,
